Laboratory results taken from PubChem BioAssay.
Active and inactive are the calls of the source.

Tests used:
[1] = target: Albumin (Bos taurus) (UniProt P02769); assay: compounds binding labelled BSA control protein – biochemical, small-molecule microarray, Alexa647 label, 635/667 nm fluorescence, artefact control for SMM control protein annotation, profiling panel (AID 1118); conditions: BSA-A647 binding, fluorescence 635 nm, higher = more signal;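 also: score merges 667 nm emission intensity and signal-to-noise per printed compound spot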
Chain of Albumin (Bos taurus) (P02769 whole entry, looked up): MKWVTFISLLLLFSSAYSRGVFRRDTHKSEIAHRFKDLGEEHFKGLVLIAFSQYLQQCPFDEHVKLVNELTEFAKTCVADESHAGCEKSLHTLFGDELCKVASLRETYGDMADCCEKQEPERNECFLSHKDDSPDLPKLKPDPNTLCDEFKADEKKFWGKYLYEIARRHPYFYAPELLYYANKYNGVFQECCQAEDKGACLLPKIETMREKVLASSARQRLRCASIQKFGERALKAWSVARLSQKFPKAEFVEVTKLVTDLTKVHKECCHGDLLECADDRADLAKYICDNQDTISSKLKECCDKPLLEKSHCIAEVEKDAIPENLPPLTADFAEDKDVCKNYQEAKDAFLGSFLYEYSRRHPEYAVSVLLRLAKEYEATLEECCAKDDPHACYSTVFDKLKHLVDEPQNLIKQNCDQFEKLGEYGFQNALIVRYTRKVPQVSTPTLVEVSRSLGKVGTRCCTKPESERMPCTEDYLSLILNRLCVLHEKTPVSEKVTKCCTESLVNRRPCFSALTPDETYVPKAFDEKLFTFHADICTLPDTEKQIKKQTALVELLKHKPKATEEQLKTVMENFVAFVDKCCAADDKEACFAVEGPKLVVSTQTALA

[2] = probe aXIP binding to arrayed compounds – biochemical, NeuroSMM set, 635/667 nm fluorescence, primary screen (AID 1119); conditions: small-molecule microarray, higher = more signal, called active from +8 up or from −8 down;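 also: probe is the protein aXip251-270 applied at 1 µg/mL to compound-printed slides; binding of probe to printed compounds measured as 667 nm fluorescence plus signal to noise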
[3] = probe aNOTCH3 binding on compound microarray – biochemical, small-molecule microarray, 635/667 nm fluorescence, primary screen (AID 1120); conditions: higher = more signal;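 also: probe is a biotin-tagged antibody raised against NOTCH3 rather than NOTCH3 protein; score merges spot fluorescence near 667 nm with spot signal to noise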
[4] = probe aNOTCH2 binding on compound microarray – biochemical, small-molecule microarray, 635/667 nm fluorescence, primary screen (AID 1121); conditions: higher = more signal;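 also: score merges feature fluorescence read at 667 nm with its signal to noise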
[5] = target: Carbonic anhydrase 2 (Homo sapiens) (UniProt P00918); assay: compounds binding carbonic anhydrase 2 – biochemical, small-molecule microarray, Alexa647-labelled CAII, profiling panel (AID 1122); conditions: CAII-A647 binding fluorescence, higher = more signal
[6] = COS7 lysate on small-molecule microarray, probe aHis, 635 nm (AID 1123); conditions: COS7 cell lysate, fluorescence, higher = more signal;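 also: z-score combines 667nm fluorescence intensity with signal-to-noise per printed compound spot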
[7] = probe aLAP1 signal on lysate-treated microarray – cell lysate, small-molecule microarray, COS7 lysate, primary screen (AID 1124); conditions: probe aLAP1, fluorescence, higher = more signal;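 also: lysate comes from COS7 cells expressing LAP1 and is applied at 0.3 µg/mL; score merges spot fluorescence near 667 nm with signal-to-noise over triplicate slides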
[8] = system: Sam68 (KHDRBS1); assay: compounds binding KHDRBS1 protein – biochemical, small-molecule microarray, 635 nm fluorescence, primary screen (AID 1125); conditions: higher = more signal;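 also: score merges 667 nm channel intensity with signal to noise over triplicate slides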
[9] = system: Chordin-like protein 2 (CHRDL2); assay: compounds binding chordin-like 2 – biochemical, small-molecule microarray, 635 nm fluorescence, primary screen (AID 1126); conditions: fluorescence 635 nm, higher = more signal;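 also: printed compound slides probed with Chrdl2 protein at 4 µg/mL for 1 h at 4 C; score merges 667 nm emission intensity with signal to noise over three replicate slides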
[10] = target: Concanavalin-A (Canavalia ensiformis) (UniProt P02866); assay: compounds binding concanavalin A lectin – biochemical, small-molecule microarray, Alexa647 label, 635 nm, artefact control for SMM control protein annotation, primary screen (AID 1127); conditions: ConA-A647 binding fluorescence, higher = more signal;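 also: z combines 667 nm emission intensity with signal-to-noise across three replicate slides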
Chain of Concanavalin-A (Canavalia ensiformis) (P02866 whole entry, looked up): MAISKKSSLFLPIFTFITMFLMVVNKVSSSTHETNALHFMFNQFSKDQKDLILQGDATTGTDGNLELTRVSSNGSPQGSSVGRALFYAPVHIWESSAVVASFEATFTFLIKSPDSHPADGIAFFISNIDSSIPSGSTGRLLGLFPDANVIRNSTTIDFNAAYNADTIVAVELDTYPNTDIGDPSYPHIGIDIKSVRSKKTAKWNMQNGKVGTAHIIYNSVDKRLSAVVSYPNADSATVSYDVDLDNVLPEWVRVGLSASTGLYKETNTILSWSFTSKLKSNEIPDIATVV

[11] = compounds binding Alexa647 anti-His antibody – biochemical, small-molecule microarray, 635 nm fluorescence, artefact control for SMM control protein annotation, primary screen (AID 1128); conditions: higher = more signal;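 also: score merges feature fluorescence with signal-to-noise for each printed compound spot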
[12] = system: Human papillomavirus type 1a E7 protein (residues 1-88); assay: HPV1a E7 small-molecule binders, primary screen, biochemical, small-molecule microarray, residues 1-88, 635 nm (AID 1129); conditions: small-molecule microarray binding, fluorescence 635 nm; higher = more signal
[13] = target: Focal adhesion kinase 1 (Homo sapiens) (UniProt Q05397); assay: PTK2 protein binding on printed compound slides – biochemical, small-molecule microarray, 635/667 nm fluorescence, BSA, DTT, primary screen (AID 1130); conditions: 635 nm fluorescence, higher = more signal;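 also: composite of spot emission at 667 nm and signal to noise over triplicate slides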
Chain of Focal adhesion kinase 1 (Homo sapiens) (Q05397 whole entry, looked up): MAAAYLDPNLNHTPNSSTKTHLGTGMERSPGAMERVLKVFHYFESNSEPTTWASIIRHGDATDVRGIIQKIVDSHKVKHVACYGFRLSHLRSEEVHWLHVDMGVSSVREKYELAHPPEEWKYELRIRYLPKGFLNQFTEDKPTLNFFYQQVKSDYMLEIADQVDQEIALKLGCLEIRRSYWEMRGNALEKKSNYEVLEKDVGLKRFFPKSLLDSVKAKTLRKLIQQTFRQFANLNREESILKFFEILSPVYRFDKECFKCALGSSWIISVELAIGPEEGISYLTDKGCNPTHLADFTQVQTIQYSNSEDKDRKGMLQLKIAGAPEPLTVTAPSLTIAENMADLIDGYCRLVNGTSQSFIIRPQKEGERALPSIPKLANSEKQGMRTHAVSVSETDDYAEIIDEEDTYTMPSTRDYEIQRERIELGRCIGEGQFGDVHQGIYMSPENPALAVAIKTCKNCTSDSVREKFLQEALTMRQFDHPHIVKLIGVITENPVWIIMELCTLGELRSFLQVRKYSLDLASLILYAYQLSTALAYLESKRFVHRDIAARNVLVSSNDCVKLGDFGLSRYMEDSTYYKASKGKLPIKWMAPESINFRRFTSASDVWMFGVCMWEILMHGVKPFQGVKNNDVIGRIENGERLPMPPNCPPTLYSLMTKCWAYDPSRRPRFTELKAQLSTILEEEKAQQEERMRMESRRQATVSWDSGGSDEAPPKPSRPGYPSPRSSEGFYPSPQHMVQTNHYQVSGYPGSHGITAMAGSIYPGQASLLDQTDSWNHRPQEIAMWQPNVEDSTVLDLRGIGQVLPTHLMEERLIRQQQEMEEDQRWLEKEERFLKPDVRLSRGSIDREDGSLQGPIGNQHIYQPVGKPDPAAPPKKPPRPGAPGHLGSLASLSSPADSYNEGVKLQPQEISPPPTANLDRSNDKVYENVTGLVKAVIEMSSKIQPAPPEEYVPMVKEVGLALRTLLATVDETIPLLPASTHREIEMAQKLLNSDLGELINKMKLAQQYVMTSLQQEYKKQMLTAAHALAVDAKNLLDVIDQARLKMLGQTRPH

[14] = system: Fibrinogen (Alexa647-labelled); assay: Alexa647-fibrinogen binding to printed small molecules – biochemical, small-molecule microarray, 635/667 nm fluorescence, artefact control for SMM control-protein annotation, profiling panel (AID 1131); conditions: fibrinogen-A647 binding fluorescence, higher = more signal;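 also: z-score merges 667 nm fluorescence with per-spot signal-to-noise over triplicate slides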
[15] = target: Follistatin (Homo sapiens) (UniProt P19883); assay: FST protein binding to printed compounds – biochemical, small-molecule microarray, 635/667 nm fluorescence, primary screen (AID 1132); conditions: 635 nm fluorescence, higher = more signal
Chain of Follistatin (Homo sapiens) (P19883 whole entry, looked up): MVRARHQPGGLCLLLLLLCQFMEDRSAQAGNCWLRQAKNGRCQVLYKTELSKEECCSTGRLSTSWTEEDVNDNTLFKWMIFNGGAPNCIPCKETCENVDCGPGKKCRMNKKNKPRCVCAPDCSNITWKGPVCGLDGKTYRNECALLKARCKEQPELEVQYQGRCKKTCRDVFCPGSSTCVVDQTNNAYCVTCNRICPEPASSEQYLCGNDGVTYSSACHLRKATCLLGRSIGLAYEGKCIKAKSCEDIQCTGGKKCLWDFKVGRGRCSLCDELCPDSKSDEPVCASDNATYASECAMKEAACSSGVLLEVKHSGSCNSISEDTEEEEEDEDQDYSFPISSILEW

[16] = target: Fibroblast growth factor 2 (Homo sapiens) (UniProt P09038); assay: basic fibroblast growth factor binding to printed compounds – biochemical, small-molecule microarray, 635/667 nm fluorescence, primary screen (AID 1133); conditions: FGF2, fluorescence 635/667, higher = more signal
Chain of Fibroblast growth factor 2 (Homo sapiens) (P09038 whole entry, looked up): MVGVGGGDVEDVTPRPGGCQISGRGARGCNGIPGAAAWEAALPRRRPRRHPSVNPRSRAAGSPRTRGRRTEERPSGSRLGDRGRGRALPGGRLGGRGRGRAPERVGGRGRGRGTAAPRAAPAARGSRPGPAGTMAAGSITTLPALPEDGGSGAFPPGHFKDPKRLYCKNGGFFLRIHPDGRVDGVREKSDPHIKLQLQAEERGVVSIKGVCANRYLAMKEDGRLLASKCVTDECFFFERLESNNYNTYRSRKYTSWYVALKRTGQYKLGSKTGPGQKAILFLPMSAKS

[17] = JC-1 mitochondrial potential readout, lung cancer cells – cell-based, A549, JC-1 fluorescence, basal, 24 h, 100 nL, profiling panel (AID 1138); conditions: higher = more signal;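 also: A549 lung adenocarcinoma cells under basal conditions with no added stimulus; test concentration not given here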
[18] = system: Lefty1; assay: Lefty1 protein binding to printed compounds – biochemical, small-molecule microarray, 635/667 nm fluorescence, primary screen (AID 1139); conditions: fluorescence 635/667, higher = more signal
[19] = system: wheat germ agglutinin (Triticum aestivum), Alexa647-labelled; assay: Alexa647-WGA lectin binding to printed small molecules – biochemical, small-molecule microarray, 635/667 nm fluorescence, artefact control for SMM control-protein annotation, profiling panel (AID 1140); conditions: WGA-A647 binding, 635 nm fluorescence, higher = more signal;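 also: score merges 667 nm feature emission with signal to noise over triplicate slides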
[20] = target: Luciferin 4-monooxygenase (Photinus pyralis) (UniProt P08659); assay: inhibition of purified Photinus pyralis luciferase – biochemical, luminescence, purified enzyme, 2006 set, primary screen (AID 1141); conditions: purified firefly luciferase, SteadyGlo luminescence, 30 min; higher = more signal, called active from +8 up or from −8 down;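 also: cell-free assay with purified firefly luciferase at 100 ng per well in PBS; test concentration not given here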
Chain of Luciferin 4-monooxygenase (Photinus pyralis) (P08659 whole entry, looked up): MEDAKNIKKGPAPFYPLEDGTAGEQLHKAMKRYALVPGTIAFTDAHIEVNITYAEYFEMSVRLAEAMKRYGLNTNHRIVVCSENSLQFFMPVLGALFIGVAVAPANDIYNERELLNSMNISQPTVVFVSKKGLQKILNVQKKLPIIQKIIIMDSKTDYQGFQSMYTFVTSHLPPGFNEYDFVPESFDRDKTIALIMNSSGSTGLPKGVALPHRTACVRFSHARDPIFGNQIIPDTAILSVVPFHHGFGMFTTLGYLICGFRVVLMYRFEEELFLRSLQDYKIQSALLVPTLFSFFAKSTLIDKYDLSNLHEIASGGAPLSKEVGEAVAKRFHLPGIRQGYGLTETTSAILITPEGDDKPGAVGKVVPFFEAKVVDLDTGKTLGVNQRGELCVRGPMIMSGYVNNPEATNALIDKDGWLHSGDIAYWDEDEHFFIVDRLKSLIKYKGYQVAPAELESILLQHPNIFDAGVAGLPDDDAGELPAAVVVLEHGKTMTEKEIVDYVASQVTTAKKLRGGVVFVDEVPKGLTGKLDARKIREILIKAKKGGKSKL

Row | SMILES | composite z-score [1] | composite Z-score [2] | composite z-score [3] | composite z-score [4] | composite z-score [5] | composite z-score [6] | composite z-score [7] | composite z-score [8] | composite z-score [9] | composite z-score [10] | composite z-score [11] | composite z-score [12] | composite z-score [13] | composite z-score [14] | composite z-score [15] | composite z-score [16] | z-score [17] | composite z-score [18] | composite z-score [19] | z-score [20]
1 | COc1ccc(C(=O)Nc2ccc3c(c2)[C@@]2(O[C@H](CCO)[C@@H]([Si](C)(C)c4ccc(OC)cc4)[C@@H]2C)C(=O)N3Cc2ccccc2)cc1 | -0.351 | 0.004 (inactive) | -0.0647 | -0.0357 | 0.124 | 0.88 | 0.556 | 0.973 | 0.268 | 0.637 | 0.829 | 0.989 | 0.397 | 0.592 | 1.25 | 1.45 | -1.3 | 0.792 | 0.413 | -0.585 (inactive)
2 | CN1C(=O)C2C=CC(C(O)c3ccc(-c4ccccc4)s3)N(NC(=O)OC(C)(C)C)C2C1=O (stereo not given) | 0.886 | 0.43 (inactive) | 0.435 | 0.164 | 0.689 | 1.65 | 0.714 | 1.23 | 0.0094 | 0.996 | 0.847 | 1.14 | 0.154 | 1.04 | 0.807 | 0.498 | 0.237 | -0.0773 | 0.904 | 0.626 (inactive)
3 | CC(C)C(=C=CC[C@H](O)c1ccccc1OCCO)C[C@H](O)COCc1ccccc1 | 0.435 | -0.392 (inactive) | -0.122 | -0.172 | 0.736 | 1.08 | 0.565 | 0.24 | -0.163 | 0.377 | 1.12 | -0.141 | -0.27 | -0.513 | -0.0978 | 0.107 | 0.742 | 0.346 | 0.133 | -0.961 (inactive)
4 | C=C(CCCC)C(=O)CC[C@@H](OC(=O)c1ccccc1-c1ccccc1C(=O)O)c1ccccc1OCCO | 0.269 | -0.136 (inactive) | -0.207 | -0.14 | 0.626 | -0.467 | 0.712 | 0.523 | 0.492 | 1.05 | 0.397 | 0.421 | -0.104 | 0.017 | 1.02 | 0.906 | 0.916 | 1.2 | -0.191 | -1.31 (inactive)
5 | [N-]=[N+]=NCc1ccccc1[C@@H]1OC(c2ccc(OCCCO)cc2)=N[C@]1(Cc1ccccc1N=[N+]=[N-])C(=O)O | 1 | -0.164 (inactive) | 0.663 | 0.481 | 0.566 | 2.4 | 0.262 | 1.31 | -0.126 | 1.13 | 3.38 | 1.23 | 0.334 | 1.04 | 1.1 | 0.626 | -0.652 | -0.132 | 1.21 | -5.68 (inactive)
6 | CC(=O)OCC1C2CC[C@H]3C(OCc4ccc(F)cc4C(F)(F)F)OC[C@]4(C)[C@H]3C2=C(CN4C(=O)OC(C)(C)C)[C@H](C)C1COC(C)=O (stereo not given in full) | 0.349 | -0.342 (inactive) | 0.16 | 0.117 | 0.807 | 0.826 | 0.95 | 0.0524 | -1.86 | 1.12 | 1.14 | -0.267 | 0.0527 | 0.783 | -0.603 | -1.66 | 1.71 | -0.372 | 0.517 | 1.62 (inactive)
7 | C=CCOC(=O)[C@H]1[C@@H]2C(=O)O[C@@H](c3ccccc3)[C@@H](c3ccccc3)N2[C@@H](c2ccc(OCCOC(=O)[C@H]3C[C@H]4C(=O)N[C@@H](CC(C)C)C(=O)N4[C@H]3c3ccc(O)cc3)cc2)[C@]12C(=O)Nc1ccccc12 | -1.5 | 0.0398 (inactive) | 0.0695 | -0.0666 | 0.368 | 1.74 | 0.878 | 1.31 | 1.26 | 1.06 | 0.1 | 1.26 | 0.66 | 0.8 | 1.36 | 1.79 | -1.48 | 1.39 | 0.624 | -0.782 (inactive)
8 | CCCc1cc2c(n1CCc1ccc(Cl)cc1)C(C)C1CN(C(=O)c3ccccc3)C(C)(C(=O)OC)C21 (stereo not given) | 1.03 | 0.313 (inactive) | 0.201 | 0.203 | 0.862 | 2.94 | 1.07 | 1.03 | -1.75 | 1.16 | 1.6 | 1.22 | 1.96 | 1.02 | 0.114 | -1.41 | 1.25 | -0.766 | 1.34 | -0.548 (inactive)
9 | O=C1NC(=O)C2C1C=CC(C(O)c1ccc(B(O)O)cc1)N2Nc1ccc(Cl)cc1Cl (stereo not given) | 0.0179 | 0.168 (inactive) | 0.0864 | 0.119 | 0.753 | 0.546 | -0.11 | -0.597 | 0.0005 | 0.423 | 0.207 | -0.213 | 0.265 | 0.824 | 0.529 | -0.514 | -0.711 | -0.382 | 0.641 | -0.63 (inactive)
10 | CN(C)CCCCNC(=O)[C@H]1C[C@H]2C(=O)NCC(=O)N2[C@H]1c1ccc(O)cc1 | -0.411 | 0.312 (inactive) | -0.368 | -0.13 | 0.712 | 0.0967 | -0.537 | -0.714 | 0.367 | 0.342 | 0.489 | -0.791 | -0.424 | -0.473 | 0.481 | 0.304 | -0.124 | 0.057 | 1.08 | 0.836 (inactive)
11 | CCCCC(O)C1C=CC2C(=O)N(c3ccccc3)C(=O)C2N1Nc1ccc(C#N)cc1 (stereo not given) | 0.859 | 0.22 (inactive) | 0.426 | 0.349 | 0.721 | 2.68 | 1.23 | 1.17 | -0.0433 | 0.778 | 0.584 | 1.13 | 0.764 | 0.981 | 0.0191 | 0.0696 | 0.0808 | -0.295 | 0.819 | -1.45 (inactive)
